Laboratory results as given in ChEMBL document CHEMBL3433997, “St. Jude Leishmania screening dataset” (2016).

What was measured:
Assay type in all cases: functional
[1] = biological target: Solute carrier family 2, facilitated glucose transporter member 1 (Homo sapiens) (UniProt P11166); assay: ST_JUDE_LEISH: Cytotoxicity at 2uM final concentration against transgenic Leishmania Mexicana promastigotes LmGLUT1 that are glucose transport deficient and complemented with the human glucose transporter GLUT1. Activity is measured by DNA content using SYBR green in vitro
[2] = biological target: Hexose transporter 1 (Plasmodium falciparum) (UniProt O97467); assay: ST_JUDE_LEISH: Cytotoxicity at 2uM final concentration against transgenic Leishmania Mexicana promastigotes LmPfHT that are glucose transport deficient and complemented with the Plasmodium falciparum hexose transporter. Activity is measured by DNA content using SYBR green in vitro
[3] = biological target: Glucose transporter (Leishmania mexicana) (UniProt O61059); assay: ST_JUDE_LEISH: Cytotoxicity at 2uM final concentration against transgenic Leishmania Mexicana promastigotes LmGT2 that are glucose transport deficient and complemented with the L. Mexicana glucose transporter 2. Activity is measured by DNA content using SYBR green in vitro

Chain of Solute carrier family 2, facilitated glucose transporter member 1 (Homo sapiens) (P11166 whole entry): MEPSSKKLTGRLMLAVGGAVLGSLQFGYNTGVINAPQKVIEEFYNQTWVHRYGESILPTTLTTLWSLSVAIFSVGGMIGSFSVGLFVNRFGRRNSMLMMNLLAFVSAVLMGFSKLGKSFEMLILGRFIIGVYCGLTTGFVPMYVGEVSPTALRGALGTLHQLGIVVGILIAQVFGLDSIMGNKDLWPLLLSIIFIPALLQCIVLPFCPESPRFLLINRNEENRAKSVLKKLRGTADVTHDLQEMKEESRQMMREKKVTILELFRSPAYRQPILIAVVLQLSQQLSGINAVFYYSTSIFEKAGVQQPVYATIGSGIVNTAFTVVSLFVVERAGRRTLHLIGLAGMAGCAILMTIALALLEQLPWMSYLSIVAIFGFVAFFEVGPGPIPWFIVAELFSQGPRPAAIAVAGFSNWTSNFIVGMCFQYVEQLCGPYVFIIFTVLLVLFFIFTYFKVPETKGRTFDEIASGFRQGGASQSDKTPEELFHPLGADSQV

Row | Structure (SMILES) | inhibition [1] [%] | inhibition [2] [%] | inhibition [3] [%]
1 | C=CCc1cc(Cc2cnc(N)nc2N)cc(CCC)c1OC | 15.3 | 12.5 | 8.6
2 | Nc1nc2c(ncn2COC(COCc2ccccc2)COCc2ccccc2)c(=O)[nH]1.Nc1nc2ncn(COC(COCc3ccccc3)COCc3ccccc3)c2c(=O)[nH]1 | -0.7 | -2 | -0.45
3 | CCn1c(-c2nonc2N)nc2c(-c3cccc(NC(=O)Nc4ccccc4OC)c3)ncc(OCCCN)c21 | 2.94 | 3.41 | 3.42
4 | COc1ccc(-c2nc(NC(=O)CS(=O)(=O)c3ccc(F)cc3)sc2C)cc1 | 8.03 | 4.52 | 2.47
5 | c1ccc(CNCc2cccc(-c3csc(-c4nc5ccccc5[nH]4)c3)c2)cc1 | 4.56 | 5.03 | 3.11
6 | COc1ccc(OC)c2c1CCN(CCN1CCC(C(=O)Nc3ccc(C(=O)Nc4ccc(Cl)cc4)cc3)CC1)C2 | 1.55 | 0.47 | 0.22
7 | CCNC(=O)Nc1ccc(-c2ccc(-c3nc4cccc(C)c4[nH]3)s2)cc1 | 11.7 | 8.87 | 7.95
8 | CCN(CC)CCCNC(=O)/C(=C/C=C/c1cc2cc(Cl)c(Cl)cc2[nH]1)OC | 7.56 | 11.3 | 7.84
9 | O=C(NCc1ccc(F)cc1)Nc1cccc(-c2ccc(-c3nc4cc(F)ccc4[nH]3)cc2)c1 | 6.43 | 7.78 | 7.37
10 | CCc1cn2c3c(cc(C(=O)N[C@@H](Cc4cccc(F)c4)[C@H](O)CNC4CC4)cc13)N(C)S(=O)(=O)CC2 | 2.18 | 3.5 | 4.48
11 | CCCN1CCCN(Cc2cccc(NC(=O)c3ccc(-c4ccccc4)cc3)c2)CC1 | 0.74 | 0.03 | -5.12
12 | Cc1cc(NC(=O)[C@H](CC2CCCCC2)Nc2ccc(C#N)c3ccccc23)ccc1F | 5.97 | 7.28 | 1.62
13 | Fc1cc(Cl)ccc1Nc1ccnc2cc(-c3ccc(CN4CCCCC4)o3)ccc12 | 2.55 | 1.59 | 0.77
14 | Cc1ccc(NC(=N)Nc2ncccc2OCc2c(F)cccc2Cl)cc1 | 7.2 | 7.97 | 5.56
15 | Cc1cc(N[C@@H](CC(C)C)C(=O)NCc2cccc(F)c2)nc(Nc2ccccc2)n1 | 4.15 | 2.87 | 1.1
16 | Cc1ccccc1C1CCN(c2ccc(C(=O)Nc3ccc(F)cc3)cn2)CC1 | 4.93 | -0.36 | 5.56
17 | CC(C)(C)c1nn(-c2ccccc2)c2[nH]c(=O)c(CNCc3ccccc3)cc12 | 2.76 | 2.02 | 3.75
18 | Cc1cc2ccccc2n1CC(=O)N1CC(C(=O)N2CCCCC2)Oc2ccccc21 (stereo not drawn) | -0.25 | 3.02 | 2.89
19 | CCC(CO)NCC(O)Cn1c2ccc(Br)cc2c2cc(Br)ccc21 (stereo not drawn) | 1.9 | -0.92 | -1.57
20 | COc1ccc(-c2nonc2NC(=O)c2cccc(C)c2)cc1OC | 11.9 | 10.7 | 10.1
21 | NC1CCN(Cc2ccc(-c3ccc(-c4nc5cc(F)ccc5[nH]4)s3)cc2)C1 (stereo not drawn) | 0.37 | 4.62 | 5.81
